Measurements published in PubChem BioAssay AID1053173 (Broad Institute, 2014).
In all, about 1,500 compounds went through this assay and about 390 (26%) were called active. No rule for the calls is given here. Not all results are given here. Measured potencies and affinities stand elsewhere.

Each compound was assayed against Histone-lysine N-methyltransferase NSD2 (Homo sapiens) (UniProt O96028) (assay: blockers of NSD2 H4 peptide methylation – biochemical, AlphaScreen, cherry-picked samples, dose response (AID 1053173;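 also: 0% = neutral control wells and -100% = positive control wells on each plate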)). Settings: 120 min; series mostly up to 10 µM; activity change, negative = inhibition: at the top concentration.
Sequence of Histone-lysine N-methyltransferase NSD2 (Homo sapiens) (O96028 whole entry, looked up): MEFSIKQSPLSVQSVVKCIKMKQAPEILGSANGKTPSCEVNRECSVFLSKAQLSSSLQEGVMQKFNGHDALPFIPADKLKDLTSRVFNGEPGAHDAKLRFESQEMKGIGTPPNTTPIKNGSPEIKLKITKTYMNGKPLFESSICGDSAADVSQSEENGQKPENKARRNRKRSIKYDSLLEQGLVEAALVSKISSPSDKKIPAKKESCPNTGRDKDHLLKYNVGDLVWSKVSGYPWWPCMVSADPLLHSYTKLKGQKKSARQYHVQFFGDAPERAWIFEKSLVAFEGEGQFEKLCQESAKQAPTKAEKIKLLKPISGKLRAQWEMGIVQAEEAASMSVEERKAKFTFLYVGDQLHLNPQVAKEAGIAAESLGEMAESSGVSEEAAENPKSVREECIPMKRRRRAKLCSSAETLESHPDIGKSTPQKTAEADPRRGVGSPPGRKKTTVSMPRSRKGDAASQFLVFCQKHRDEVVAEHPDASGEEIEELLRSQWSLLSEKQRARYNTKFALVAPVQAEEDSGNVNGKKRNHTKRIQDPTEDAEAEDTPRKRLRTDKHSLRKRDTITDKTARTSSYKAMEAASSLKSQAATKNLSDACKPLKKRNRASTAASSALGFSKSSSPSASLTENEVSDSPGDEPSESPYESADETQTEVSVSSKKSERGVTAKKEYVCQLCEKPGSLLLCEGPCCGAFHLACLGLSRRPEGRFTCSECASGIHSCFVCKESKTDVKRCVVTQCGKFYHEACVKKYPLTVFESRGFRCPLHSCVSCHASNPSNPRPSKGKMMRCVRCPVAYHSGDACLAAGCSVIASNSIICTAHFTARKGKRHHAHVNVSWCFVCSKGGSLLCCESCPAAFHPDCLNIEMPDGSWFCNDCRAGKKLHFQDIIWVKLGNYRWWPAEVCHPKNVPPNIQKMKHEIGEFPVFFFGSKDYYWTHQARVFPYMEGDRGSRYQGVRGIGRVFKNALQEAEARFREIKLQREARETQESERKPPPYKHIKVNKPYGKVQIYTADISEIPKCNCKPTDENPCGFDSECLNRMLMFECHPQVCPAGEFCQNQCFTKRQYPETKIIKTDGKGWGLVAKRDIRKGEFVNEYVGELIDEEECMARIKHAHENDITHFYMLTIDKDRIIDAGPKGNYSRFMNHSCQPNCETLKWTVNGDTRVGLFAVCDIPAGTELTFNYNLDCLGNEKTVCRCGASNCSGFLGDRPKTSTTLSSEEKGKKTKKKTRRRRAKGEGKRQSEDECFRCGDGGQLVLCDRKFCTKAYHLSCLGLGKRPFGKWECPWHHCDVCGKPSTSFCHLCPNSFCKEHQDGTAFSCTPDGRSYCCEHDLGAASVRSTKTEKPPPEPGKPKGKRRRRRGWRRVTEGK

Activity change, negative = inhibition, inactive:
COc1ccc2ccccc2c1C1CC(=O)N2CN(C)CSC2=C1C#N (stereo not drawn) -2.35%
Cc1cccc(C(=O)Nc2cccc(-c3cnc4ccccc4n3)c2)c1 0.722%
C/C(=N\O)C(C)Oc1ccc(Cl)cc1 (stereo not drawn) -0.765%
NC(=O)c1oc2ccc(Cl)cc2c1N 2.14%
CCc1ccc(N2CN=c3s/c(=C\c4ccccc4)c(=O)n3C2)cc1 -0.972%
CCN1CCN(Cc2nc(N)nc(Nc3ccc(C)c(C)c3)n2)CC1 -4.72%
CSc1nnc2c(n1)OC=Nc1ccccc1-2 -1.34%
COc1ccc(C2N(C(=O)C(F)(F)F)C(C)CN2S(=O)(=O)c2ccc(C)cc2)cc1 (stereo not drawn) 3.6%
Nc1ccc(N(CCO)CCO)cc1 -10.2%
O=C(CSCC(=O)N1CCOCC1)Nc1nc(-c2ccccc2)cs1 3.11%
Cc1cccc(NC(=O)CCN2CCCCC2)c1 2.22%
O=C(OC(C(=O)NC1CCCCC1)c1ccccn1)c1cccs1 (stereo not drawn) 2.7%
C/C(NCCc1ccccc1)=C1/CCOC1=O 3.57%
COC(=O)c1ccc(/C=N/N2CCN(Cc3ccccc3)CC2)cc1 -6.96%
CCCCCCCCn1cnc2c(N)c(C)c(C)cc21 -2.93%
Cc1cc(Cl)cc(Br)c1OCCCN1C(=O)NC(C)(C)C1=O 0.235%
CC(=O)C1=C(O)C(=O)N(Cc2cccnc2)C1c1ccccc1 (stereo not drawn) 1.51%
Cc1ccc(OCc2cnc(Cl)s2)c(C)c1 5.09%
CC(=O)N=Cc1c(C)c(C#N)c(=O)n(C)c1O -1.78%
Oc1cccc(NC(=S)N=Nc2c(O)[nH]c3ccc(Br)cc23)c1 -7.09%
CCOc1ccc2nc(SCC(=O)NCc3ccco3)sc2c1 4.48%
COC(=O)N/N=C1/C/C(=N\NC(=O)OC)c2ccccc21 -6.25%
N#Cc1c(NC(=O)c2ccncc2)sc2c1CCC2 -9.64%
COc1cc(OC)nc(NC2OC(=O)c3ccccc32)n1 (stereo not drawn) 1.18%
CC(CS(=O)(=O)c1ccc2c(c1)NC(=O)CS2)C(=O)NCc1ccccc1Cl (stereo not drawn) -10.3%
CC(Nc1cccc2ccccc12)C(=O)N/N=C/c1ccccn1 (stereo not drawn) -4.45%
Cc1cccc(/C=N/NC(=O)C(C)Nc2cccc3ccccc23)n1 (stereo not drawn) -8.21%
Cc1ccc(Cl)cc1NC(=O)C[n+]1ccc(Cc2ccc([N+](=O)[O-])cc2)cc1 -11.1%
O=C(CSc1nnc(-c2ccccc2O)o1)NC1CCCCC1 -3.18%
O=C(O)CN1C(=O)/C(=C\c2cccc(OCc3ccc(F)cc3)c2)SC1=S -11.4%
Cc1cccc(C)c1NC(=O)c1c[nH]c2ccccc12 1.49%
O=C1/C(=C/c2ccccc2)CN(C(=O)CCN2CCOCC2)C/C1=C\c1ccccc1 -3.75%
O=Cc1ccc(OC(=O)C2CC(=O)N(c3ccc(F)cc3)C2)cc1 (stereo not drawn) 1.57%
Cc1ccc(NC(=O)C[n+]2ccn(C3=C([O-])c4ccccc4C3=O)c2)cc1 -3.33%
Cc1c(C(=O)NC(C)C)oc2c1-c1[nH]ncc1CC2 0.875%
O=C(Nc1nnc(SCc2ccc(F)cc2)s1)c1ccccn1 -3.31%
c1ccc(CN2CCN(c3nc(-c4ccccc4)nc(-n4ccnc4)n3)CC2)cc1 -6.94%
O=C1NC(NS(=O)(=O)c2ccccc2)(C(F)(F)F)C(=O)N1c1cccc(Cl)c1 (stereo not drawn) 2.53%
CC(C)Sc1nnc([C@H](Cc2c[nH]c3ccccc23)NC(=O)OC(C)(C)C)o1 -0.557%
O=[N+]([O-])c1cccc(NC(=S)N2CCOCC2)c1 -0.806%
CCNC(=O)Cc1ccc(NS(=O)(=O)c2ccc(F)cc2)cc1 -0.17%
Cc1cc(C)nc(NS(=O)(=O)c2ccc(NC(=O)c3ccccc3Br)cc2)n1 -0.118%
O=S(=O)(Nc1cc(Sc2cccc3cccnc23)c(O)c2ccccc12)c1ccccc1 -6.01%
NS(=O)(=O)c1ccc(CNC(=O)CCCSc2ccccc2)cc1 -3.02%
CCOC(=O)c1cc(S(=O)(=O)Nc2ccc(OC)cc2OC)cn1C -1.2%
O=C1NC2=C(CCc3ccccc32)C(c2ccccc2)N1 (stereo not drawn) 6.24%
Cc1cccn2c(=O)c3cc(C(=O)NCCCn4ccnc4)n(C)c3nc12 1.31%
CCOc1cc(C(=O)NCC(=O)N2CCC3(CC2)NCCc2[nH]cnc23)cc(OCC)c1OCC -3.91%
O=[N+]([O-])c1ccc(N/N=C/c2cccs2)nc1 5.01%
CCOc1ccc(N)cc1OC -2.03%
CCN(CC)CCNC(=O)c1cccc(NC(=O)C(=O)c2cc(Br)ccc2NC(C)=O)c1 -7.78%
O=C(/C=C/c1ccc(Cl)cc1Cl)NCc1ccco1 -1.67%
CC1Cc2ccccc2N1C(=O)COc1cccc(-n2cnnn2)c1 (stereo not drawn) -1.63%
COc1ccc(CNC(=O)CN(c2ccc(C)cc2)S(=O)(=O)c2c(C)noc2C)cc1 1.5%
Cc1cc(F)c(F)c(C(=O)N2C(C)CCCC2C)c1Cl (stereo not drawn) 2.63%
CC1(C)Cc2cccc(OCC(=O)O)c2O1 6.66%
Cc1cc(=O)n(-c2ccc3ccccc3n2)[nH]1 -0.761%
COc1ccc2nc(NC(=O)CS(=O)(=O)c3ccc(C)cc3)sc2c1 2.31%
COc1ccc(N2C(=O)C3C(C2=O)C(C(=O)c2ccc(Cl)cc2)N2CCCC32)cc1 (stereo not drawn) -2.69%
COc1ccc(CCCc2n[nH]c(=S)n2C)cc1C 0.479%
CCOc1ccc(NC(=O)CSc2nnc(C34CC5CC(CC(C5)C3)C4)n2C)cc1 -1.31%
CCN(CC)CCNC(=O)CN1C(=O)COc2ccc(S(=O)(=O)N3CCOCC3)cc21 -0.09%
Cc1ccc(Cl)cc1N1CCN(C(=O)c2ccc3nc[nH]c3c2)CC1 -3.39%
CCOc1ccc(NC(=O)CSc2nc3ccccc3c(=O)n2CCCC(=O)N2CCCC2)cc1 2.25%
O=C(O)CN1C(=O)/C(=C/c2ccc(SCc3ccccc3)o2)SC1=S -15.1%
O=C1Cc2ccccc2C(=O)N1c1ccccc1 -4.05%
Clc1ccc(C2=CSC3=Nc4cccc5cccc(c45)N23)cc1 -5.57%
CN1/C(=N\O)c2cccc3cccc1c23 -5.13%
Cc1nn(CC(=O)Nc2nnc(C(C)C)s2)c(=O)c2ccccc12 -0.421%
Cc1cccc(Nc2nnc(-c3ccc(N4CCOCC4)c([N+](=O)[O-])c3)c3ccccc23)c1 -5.02%
CC(C)(C)c1[nH]nc2c1C(c1ccoc1)C(C#N)=C(N)O2 (stereo not drawn) -2.96%
Fc1ccc(CNc2nc(-c3cccnc3)nc3ccccc23)cc1 -0.605%
COC1=CC(=O)C(OC)=C(OC)C1=O -6.67%
N#CCC(=O)c1sccc1-n1cccc1 -6.36%
CNC(=O)c1ccc(-c2cc(C(F)(F)F)nn2C)s1 -2.74%
O=C(O)c1ccc2c(c1)C(=O)N(c1cccc(C(=O)/C=C/c3ccccc3)c1)C2=O -5.38%
Cc1[nH]n(-c2ccccc2)c(=O)c1C(c1ccc(C(=O)O)cc1)c1c(C)[nH]n(-c2ccccc2)c1=O -3.87%
Cc1ccnc(-n2c(CCN3C(=O)c4ccccc4C3=O)nc3ccccc3c2=O)c1 1.68%
CC1CCCCN1C(=O)CCNC(=O)Cn1cnc2ccccc2c1=O (stereo not drawn) -0.925%
CCN(CC)C(=O)C1CCCN(Cc2ccc(OC)c(C)c2C)C1 (stereo not drawn) -1.29%
Cc1cc2nn(-c3cccc4ccccc34)nc2cc1NC(=O)c1cccs1 -2.36%
COc1ccc(-c2nn(-c3ccccc3)cc2C(=O)Nc2ccc(C(=O)O)cc2)cc1 -3.2%
CC(=NO)c1cc(Br)c2cccc3c2c1CC3 -2.86%
Cc1ccc(/C=C2/SC(=O)NC2=S)o1 -13.5%
CC1(C)C2CCC1(C)C(OC(=O)CSc1nc(N)cc(=O)[nH]1)C2 (stereo not drawn) 0.121%
Cc1c(C(=O)c2no[n+]([O-])c2C(=O)c2cnn(C)c2C)cnn1C -0.643%
COc1ccc(Nc2oc(COc3ccccc3OC)nc2C#N)cc1 0.344%
CCOc1ccc(NC(=O)CN(c2cccc(C(F)(F)F)c2)S(C)(=O)=O)cc1 3.66%
COc1ccc(N/C=C2\CCc3ccccc3C2=O)cc1 -8.24%
COc1ccc(NC2=CC(c3cccc(OC)c3)N(c3ccc(OC)cc3)C2=O)cc1 (stereo not drawn) -3.22%
c1coc(CNCCCN2CCOCC2)c1 -2.81%
O=C(CN1CCC(C(=O)c2ccc3c(c2)OCCO3)CC1)NCc1ccccc1 -0.843%
COc1cccc(CN(C)C(=O)c2cc(COc3c(F)cccc3F)on2)c1 1.74%
Cc1ccccc1Nc1nc(N)nc(CSc2nnc3sc4ccccc4n23)n1 5.36%
COc1cc2sc(C)nc2c2ccccc12 -0.927%
Cc1ccc(Cn2c(SCC(=O)N3CC(=O)Nc4ccccc43)nc3ccccc3c2=O)cc1 -2.5%
CCN1CCN(c2ncnc3scc(-c4ccc(OC)cc4)c23)CC1 -10.3%
O=C(O)C1CC(c2ccccc2F)=NO1 (stereo not drawn) -4.43%
Cc1cc(C)cc(-n2c(C)nc3cc(C(=O)O)ccc32)c1 1.21%
O=C(CSc1ccc(Cl)cc1)Nc1cc(-c2nc3ncccc3o2)ccc1Cl -0.517%
COCCCNC1=C(Cl)C(=O)c2ccccc2C1=O -10.6%
CC(C)(C)CN1CCNC(=O)C1CC(=O)N1CCC(C(=O)N2CCOCC2)CC1 (stereo not drawn) 1.16%
CCOc1ccccc1/C=N/NC(=O)c1nnn(-c2nonc2N)c1CN1CCC(C)CC1 -3.55%
CNc1ccc(Br)cc(C(=O)/C=C/c2cccc(OC)c2OC)c1=O -8.99%
COc1cc(/C=C/c2cccc[n+]2C)ccc1OCC(=O)Nc1ccccc1C -0.922%
CC(C)(C)c1cc(C(=O)N/N=C/c2ccncc2)n[nH]1 -2.87%
CC(=O)c1ccc(NC(=S)Nc2cccc3cnccc23)cc1 -1.63%
COC(=O)c1c(NC(=O)C(C)C)sc(C(=O)N2CCOCC2)c1C -0.343%
COc1ccc(NC(=S)Nc2cccc3cnccc23)cc1 -4.99%
Cc1ccccc1NC(=S)Nc1cccc2cnccc12 -2.75%
CN(C)CCC(=O)N1C/C(=C/c2ccccc2)C(=O)/C(=C\c2ccccc2)C1 -5.71%
Cn1ncc(Cl)c1C(=O)Nc1cc(C(F)(F)F)ccc1F -1.47%
COc1ccc(/C=C2/C(=O)N(c3c(F)c(F)c(F)c(F)c3F)N=C2C)cc1 0.848%
